SW480 rerep = inducers of DNA re-replication in SW480 colon cancer cells | AID 624297 | 340,000 tested, 1.8% active | SW480 DNA re-replication, Hoechst DNA content imaging, 48 h | Potency, µM (highest dose often 46.1 µM), inactives show top-dose re-replication activation, actives largely listed as activators; also: % of control where 0% means no effect; nearly all actives have a fitted effect of over 55% in size
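Image-based read-out: total Hoechst fluorescence of nuclei (405 nm excitation, 500-530 nm emission), with hits raising the fraction of high-intensity nuclei. SW480 colon cells incubated 48 hr with compounds at 37 C.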
KB-3-1 tox = KB-3-1 parental cell cytotoxicity | KB-3-1 viability, CellTiter-Glo ATP luminescence, 72 h | Potency, µM (highest dose often 46.1 µM), hits mostly cytotoxic | 400,000 tested, 1.4% active | AID 1347075; also: % is scaled to controls: 0 for no effect and ±100 for the full control effect; nearly all actives have a fitted effect of over 60% in size
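Luminescent ATP read-out (CellTiter-Glo) measures survival of drug-naive KB-3-1 cells after 72 h compound exposure at 37 °C. Titration series was screened from lowest to highest concentration, with DMSO vehicle plates as background controls.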
MCF10A rerep = DNA re-replication induction in MCF 10a cells; MCF 10A DNA re-replication, Hoechst nuclear intensity, 48 h; Potency, µM (series often up to 46.1 µM), without a hit: at the top dose activity, positive = re-replication, most hits filed as activators; 350,000 tested, 2.9% active; AID 624296; also: % of control where 0% means no effect; nearly all actives have a fitted effect of over 50% in size
ELG1 repair inh = ELG1-dependent DNA repair inhibition. HEK293T ELG1-luciferase reporter, luminescence, 16 h; DNA damage induced by 5-fluorouridine. 330,000 tested, 2.3% active. AID 504467. Potency, µM (doses to about 46.1 µM), without a hit: at the highest dose activity change, negative = inhibition, actives largely listed as inhibitors; also: % is scaled to controls: 0 for no effect and ±100 for the full control effect; nearly all actives have a fitted effect of over 55% in size
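Overnight (16 hr) co-exposure of 2,000 cells/well to 5-fluorouridine and compound at 37 °C preceded detection. Luciferase was quantified via ONE-Glo luminescence; loss of signal denotes inhibition.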
KB-V1 cytotox = kills drug-selected multidrug resistant KB-V1 cells; AID 1347076; KB-V1 MDR cells viability, CellTiter-Glo, 72 h; 400,000 tested, 3.4% active; Potency, µM (titrated, usually from 46.1 µM), hits mostly cytotoxic; also: % is scaled to controls: 0 for no effect and ±100 for the full control effect; nearly all actives have a fitted effect of over 60% in size
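Following 72 h at 37 degrees C with compound, KB-V1 cell viability was read by CellTiter-Glo luminescence, medium being phenol-red-free DMEM plus 10% FBS; concentration-response parameters came from normalized, curve-fitted qHTS data.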
ELG1 FLuc counter = luciferase inhibition in cell-free luciferin readout for ELG1 hits; cell-free firefly luciferase luminescence counter-screen, ViewLux; Potency, µM (highest dose often 46.1 µM), inactives show at the highest dose activity change, negative = inhibition, usual class: inhibitors; 350 tested, 3% active; shares compounds with ELG1 repair inh; also: % is scaled to controls: 0 for no effect and ±100 for the full control effect
ELG1-Luc inh = inhibits ELG1-dependent DNA repair in HEK293T cells, confirmed; shares compounds with ELG1 repair inh; HEK293T ELG1-luciferase levels, luminescence; cells co-treated with 5-fluorouridine; Potency, µM (highest dose often 46.1 µM), inactives show at the highest dose activity change, negative = inhibition, hits mostly inhibitors; 670 tested, 68% active; AID 624248; also: % is scaled to controls: 0 for no effect and ±100 for the full control effect; nearly all actives have a fitted effect of over 55% in size
Target sequence (Q96QE3 whole entry, looked up): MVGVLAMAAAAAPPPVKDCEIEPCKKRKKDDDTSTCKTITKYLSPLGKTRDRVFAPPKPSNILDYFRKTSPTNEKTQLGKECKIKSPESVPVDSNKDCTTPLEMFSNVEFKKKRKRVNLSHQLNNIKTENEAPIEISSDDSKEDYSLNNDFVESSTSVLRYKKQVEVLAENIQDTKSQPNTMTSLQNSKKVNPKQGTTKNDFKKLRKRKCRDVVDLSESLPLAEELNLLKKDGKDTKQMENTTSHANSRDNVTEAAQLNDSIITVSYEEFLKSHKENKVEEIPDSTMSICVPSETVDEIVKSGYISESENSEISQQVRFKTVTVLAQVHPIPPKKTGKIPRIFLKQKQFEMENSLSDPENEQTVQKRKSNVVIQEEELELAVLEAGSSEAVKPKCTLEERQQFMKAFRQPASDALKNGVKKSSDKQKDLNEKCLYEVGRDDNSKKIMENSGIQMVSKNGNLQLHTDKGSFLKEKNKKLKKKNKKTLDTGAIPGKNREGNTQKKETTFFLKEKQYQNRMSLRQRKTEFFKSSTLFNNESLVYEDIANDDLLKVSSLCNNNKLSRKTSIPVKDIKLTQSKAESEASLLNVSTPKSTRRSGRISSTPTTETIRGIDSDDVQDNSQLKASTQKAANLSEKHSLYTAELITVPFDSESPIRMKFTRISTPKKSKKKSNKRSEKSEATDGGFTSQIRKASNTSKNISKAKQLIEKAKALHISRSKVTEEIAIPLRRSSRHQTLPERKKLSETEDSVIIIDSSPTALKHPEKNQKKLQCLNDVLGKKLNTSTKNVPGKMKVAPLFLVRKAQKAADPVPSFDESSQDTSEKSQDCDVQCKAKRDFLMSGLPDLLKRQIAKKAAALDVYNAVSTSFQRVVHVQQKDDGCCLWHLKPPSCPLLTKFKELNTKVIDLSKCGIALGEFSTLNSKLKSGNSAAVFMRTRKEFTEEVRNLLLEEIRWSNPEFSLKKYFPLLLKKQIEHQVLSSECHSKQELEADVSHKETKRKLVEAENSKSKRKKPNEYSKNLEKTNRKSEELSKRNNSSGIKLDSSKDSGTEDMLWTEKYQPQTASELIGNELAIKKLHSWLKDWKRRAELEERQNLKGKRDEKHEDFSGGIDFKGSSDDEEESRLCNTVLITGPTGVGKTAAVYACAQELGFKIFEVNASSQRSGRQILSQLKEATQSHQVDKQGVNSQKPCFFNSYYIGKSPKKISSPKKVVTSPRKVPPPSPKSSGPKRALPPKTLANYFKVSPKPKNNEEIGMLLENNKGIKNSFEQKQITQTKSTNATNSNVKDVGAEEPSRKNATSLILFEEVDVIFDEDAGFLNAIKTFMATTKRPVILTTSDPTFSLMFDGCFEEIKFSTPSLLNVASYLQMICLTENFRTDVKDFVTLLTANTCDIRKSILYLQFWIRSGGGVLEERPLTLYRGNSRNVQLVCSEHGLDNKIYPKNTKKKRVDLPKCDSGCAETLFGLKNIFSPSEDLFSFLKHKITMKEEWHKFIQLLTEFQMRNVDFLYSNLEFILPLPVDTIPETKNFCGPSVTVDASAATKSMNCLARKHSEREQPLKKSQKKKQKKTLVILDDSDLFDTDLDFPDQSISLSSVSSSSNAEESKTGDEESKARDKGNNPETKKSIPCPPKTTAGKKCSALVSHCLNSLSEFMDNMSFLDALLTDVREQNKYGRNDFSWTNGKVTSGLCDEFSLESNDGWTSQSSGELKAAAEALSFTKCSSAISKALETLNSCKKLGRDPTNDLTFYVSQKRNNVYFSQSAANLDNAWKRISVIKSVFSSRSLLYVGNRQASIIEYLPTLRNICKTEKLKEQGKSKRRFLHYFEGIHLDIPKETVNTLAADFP
ELG1 MMS Luc = confirmation of human ELG1 repair inhibitors, MMS stimulated; shares compounds with ELG1 repair inh; HEK293T luciferase-tagged ELG1 level, MMS stimulated; Potency, µM (top dose mostly 46.1 µM), without a hit: at the top dose activity change, negative = inhibition, most hits filed as inhibitors; 670 tested, 53% active; AID 624249; also: % is scaled to controls: 0 for no effect and ±100 for the full control effect; nearly all actives have a fitted effect of over 60% in size
ELG1 5-FU = confirmation of ELG1 repair inhibitors: viability with 5FU; 670 tested, under 10 active; Potency, µM (highest dose often 46.1 µM), inactives show at the highest dose activity change, negative = viability loss, hits mostly cytotoxic; AID 624250; shares compounds with ELG1 repair inh; cell viability with 5-FU, ELG1-dependent repair;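 also: ELG1-luc HEK293T cells cotreated with 5-fluorouridine at 10 µM final; viability measured 16 h after compound addition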
ELG1 MMS viab = confirmation of ELG1 repair inhibitors: viability with MMS; shares compounds with ELG1 repair inh; Cell viability with MMS, ELG1-dependent DNA repair; Potency, µM (highest dose often 46.1 µM), without a hit: at the highest dose activity change, negative = viability loss, most hits filed as cytotoxic; 670 tested, 33% active;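 also: ELG1-luc HEK293T cells co-treated with 10 µM MMS; viability read 16 h after compound addition; % is scaled to controls: 0 for no effect and ±100 for the full control effect; nearly all actives have a fitted effect of over 60% in size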
Cell viab unstim = unstimulated viability counter-screen for ELG1 repair hits; shares compounds with ELG1 repair inh; cell viability counter-screen, unstimulated, luminescence; Potency, µM (top dose mostly 45.9 µM), for inactives: top-dose activity change, negative = loss of viability, most hits filed as cytotoxic; 900 tested, 8% active; AID 624252;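 also: compound exposure lasted 16 hours before reading; % is scaled to controls: 0 for no effect and ±100 for the full control effect; nearly all actives have a fitted effect of over 55% in size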
FLuc enzyme = firefly luciferase inhibition counter-screen; shares compounds with ELG1 repair inh; Potency, µM (top dose mostly 57.5 µM), inactives show at the top dose activity, negative = inhibition, actives largely listed as inhibitors; 350 tested, 10% active; purified firefly luciferase, luminescence counter-screen; AID 624253; also: % is scaled to controls: 0 for no effect and ±100 for the full control effect
An asterisk follows results filed as active; i = inactive; ? = inconclusive; nt = not tested or not shown; [ ] = dose if it differs, or a comment. An excerpt weighted towards active compounds, which were near 8.1% of everything screened. Calls follow the shape of the dose curve; as a rule, active = well fitted curve in the direction sought with a large enough effect; inconclusive = small, poorly fitted or top-dose-only effect, or another doubt; inactive = no such curve, though single readings can be large; an effect the other way counts as inactive or inconclusive. Potency is read from the fitted curve at half-maximal effect.

SMILES | SW480 rerep | KB-3-1 tox | MCF10A rerep | ELG1 repair inh | KB-V1 cytotox | ELG1-Luc inh | ELG1 MMS Luc | ELG1 5-FU | ELG1 MMS viab | Cell viab unstim | others
CCC(Cc1ccccc1)NC(=O)Cn1ncc2c3ccccc3n(Cc3ccc(F)cc3)c2c1=O (configuration not stated) | nt | i | nt | nt | ? | nt | nt | nt | nt | nt
C/C(=N\NC(=O)c1c(C)nc2ccccn12)c1ccc(O)cc1O | ? | ? | ? | 2.9µM* | i | ? | ? | -15% | ? | ?
CCc1nc2cc(NC(=O)C3(C)CCCN(C(C)=O)C3)ccc2o1 (configuration not stated) | nt | i | nt | nt | i | nt | nt | nt | nt | nt
Cc1ccc(NC(NC(=O)OCCn2c([N+](=O)[O-])cnc2C)C(Cl)(Cl)Cl)cc1 (configuration not stated) | nt | nt | nt | 8% | nt | nt | nt | nt | nt | nt
O=C(NC1CCCC1)c1cc(-c2cccs2)on1 | 0% | ? | 15% | ? | ? | nt | nt | nt | nt | -12%
COc1cc(C(=O)NCCOc2cc(C)ccc2C(C)C)cc(OC)c1OC | ? | ? | ? | 4.6µM* | 16µM* | 14µM* | 7.1µM* | -4% | 5.6µM* | ?
CCN(CC)Cc1c(O)ccc2c([N+](=O)[O-])c(C)n(-c3ccc(OC)cc3)c12 | 3% | ? | 7% | 2.3µM* | i | 4µM* | ? | -7% | -9% | -14%
Cc1ccc(NC(=O)c2nc[nH]c2C(=O)NCCCCNC(=O)c2[nH]cnc2C(=O)Nc2ccc(C)cc2)cc1 | -1% | ? | -1% | 0.73µM* | ? | 1.3µM* | 1.8µM* | -23% | ? | -12% | ELG1 FLuc counter=0%;FLuc enzyme=-3%
Fc1ccccc1CNc1ncnc2sccc12 | -19% | i | 7% | 2.9µM* | i | ? | 4.4µM* | -3% | 3.1µM* | ?
COc1cnc(-c2ccccn2)[nH]c1=O | -1% | i | 11% | ? | i | nt | nt | nt | nt | nt
CCn1cc(C(=O)NCC(OC)OC)c(=O)c2cc(S(=O)(=O)N3CCC(C)CC3)ccc21 | 9% | 13µM* | ? | 2.6µM* | i | 16µM* | 16µM* | -20% | ? | 16µM*
O=C(CN1C(=O)c2ccccc2S1(=O)=O)Nc1ccon1 | 4% | i | 4% | 0% | i | nt | nt | nt | nt | nt
Cn1c(SCC(=O)N2CCCCCC2)nc2c(c1=O)SCC2 | -7% | i | 0% | 8% | i | nt | nt | nt | nt | nt
CC(NC(=O)C1CCCC1)C1CC2CCC1C2 (configuration not stated) | -1% | i | -7% | 4.1µM* | i | 20% | ? | 4% | -5% | 9%
COc1cc(C(=O)Oc2ccccc2/C=N/NC(=O)c2ccc(C)c(Cl)c2)cc(OC)c1OC | ? | ? | -2% | 4.6µM* | ? | 2.8µM* | ? | ? | -11% | -10%
CCOc1ccc(-c2c(C)nn3c(-c4ccccc4)c(C(=O)NCCOC)cnc23)cc1OCC | nt | i | nt | nt | i | nt | nt | nt | nt | nt
Oc1ccccc1-c1cc(-c2ccccc2)n[nH]1 | ? | i | -33% | ? | i | nt | nt | nt | nt | -2%
COc1cc(-c2nc3cccc(C)n3c2Nc2ccc3c(c2)OCCO3)ccc1O | nt | i | nt | nt | i | nt | nt | nt | nt | nt
CCC(C)(C)C1CCc2nc3ccccc3c(C(=O)OC(C)C(=O)Nc3c(C)n(C)n(-c4ccccc4)c3=O)c2C1 (configuration not stated) | 6% | i | 12% | 4.1µM* | i | 2.2µM* | 25µM* | ? | 3% | ?
Cc1nn(-c2ccccc2)c(N2CCCC2)c1/C=N/n1cnc2scc(-c3ccccc3)c2c1=O | -12% | i | ? | 13µM* | ? | 4.5µM* | ? | 6% | -9% | ? | ELG1 FLuc counter=2%;FLuc enzyme=-4%
N#C/C(=C\c1cccnc1)c1ccccn1 | -16% | i | 15% | ? | i | nt | nt | nt | nt | 4% | ELG1 FLuc counter=44%;FLuc enzyme=-3%
CC1CCc2c(sc3nc(CN4CCOCC4)nc(NS(=O)(=O)c4cccc([N+](=O)[O-])c4)c23)C1 (configuration not stated) | -1% | i | ? | ? | i | nt | nt | nt | nt | nt
O=C(c1cc2ccccc2[nH]1)c1cc2cc(O)ccc2[nH]1 | nt | i | nt | nt | i | nt | nt | nt | nt | -1%
COc1ccc(-c2ccc3c(c2)C2CC3CCN2S(=O)(=O)c2ccccc2C)cc1 (configuration not stated) | 8%[9.22 µM] | ? | 0% | nt | i | nt | nt | nt | nt | nt
CC(=O)N1CCCc2cc(S(=O)(=O)N3CCCC(C(=O)N4CCN(c5ccccc5F)CC4)C3)ccc21 (configuration not stated) | nt | ? | nt | nt | i | nt | nt | nt | nt | nt
COc1ccc(-c2nc3cc(C(C)C)ccc3o2)cc1NC(=O)c1ccc(C)c(Cl)c1 | nt | i | nt | nt | i | nt | nt | nt | nt | nt
COc1ccc(Cl)cc1Nc1ccc2cc(S(=O)(=O)N3CCCCC3)ccc2n1 | nt | i | nt | nt | i | nt | nt | nt | nt | nt
Cc1cc(S(=O)(=O)Nc2nc(CN3CCOCC3)nc3sc4c(c23)CCCC4)ccc1F | -4% | i | 24% | 1% | i | 0% | 15% | -7% | -4% | -11% | ELG1 FLuc counter=77%;FLuc enzyme=-1%
COCCNC(=O)c1cn(C)c2ccc(S(=O)(=O)N3CCCCC3)cc2c1=O | -8% | 23µM* | 21% | 2.9µM* | i | ? | ? | -2% | -15% | ?
COc1ccc(/C=C/c2ccc3ccccc3n2)c(OC)c1 | nt | ? | nt | nt | ? | nt | nt | nt | nt | -25% | ELG1 FLuc counter=-9%;FLuc enzyme=?

From PubChem
